# Measurements reported in article PMC11062922 (Nature Chemical Biology, 2023).
# Read-outs that look alike come from different tables or passages of the source.
# What was measured:
# Set-up in all cases: species or system human, MV4-11 + K-562 + COLO205 + SK-N-BE2 + OVCAR-8
# ACVR1B = conditions: read-out: apparent Kd; compound concentrations: 100 nM and 1000 nM (sheet 'Samples'), CATDS: 1.87484218332362E-2; n = 1
# BTK = conditions: read-out: apparent Kd, compound concentrations: 100 nM and 1000 nM (sheet 'Samples'), n = 1
# CDK16 = conditions: read-out: apparent Kd, compound concentrations: 100 nM and 1000 nM (sheet 'Samples'), n = 1
# CSK = conditions: read-out: apparent Kd, compound concentrations: 100 nM and 1000 nM (sheet 'Samples'), n = 1
# EPHA1 = conditions: read-out: apparent Kd, compound concentrations: 100 nM and 1000 nM (sheet 'Samples'), n = 1
# SIK2 = conditions: read-out: apparent Kd, compound concentrations: 100 nM and 1000 nM (sheet 'Samples'), n = 1
# SRC = conditions: read-out: apparent Kd, compound concentrations: 100 nM and 1000 nM (sheet 'Samples'), n = 1
# TNK1 = conditions: read-out: apparent Kd, compound concentrations: 100 nM and 1000 nM (sheet 'Samples'), n = 1
# ZAK = conditions: read-out: apparent Kd, compound concentrations: 100 nM and 1000 nM (sheet 'Samples'), n = 1
# AURKB = conditions: read-out: apparent Kd, compound concentrations: 100 nM and 1000 nM (sheet 'Samples'), n = 1
# FLT3 = conditions: read-out: apparent Kd, compound concentrations: 100 nM and 1000 nM (sheet 'Samples'), n = 1
# MAP2K5 = conditions: read-out: apparent Kd, compound concentrations: 100 nM and 1000 nM (sheet 'Samples'), n = 1
# DDR1 = conditions: read-out: apparent Kd, compound concentrations: 100 nM and 1000 nM (sheet 'Samples'), n = 1
# ACVR1 = conditions: read-out: apparent Kd; compound concentrations: 100 nM and 1000 nM (sheet 'Samples'), CATDS: 0.132778001486796; n = 1
structure (smiles),measurement,setting,value
CC(C)c1nc(-c2cccc(NS(=O)(=O)c3c(F)cccc3F)c2)c(-c2ccnc(Nc3ccc(N4CCOCC4)nc3)n2)s1.Cl [GSK1723980B],potency estimated from few doses,ACVR1B,614 nM
same,potency estimated from few doses,BTK; CATDS: 1.5505297907028599E-2,1260 nM
same,potency estimated from few doses,CDK16; CATDS: 2.4648897890500801E-2,294 nM
same,potency estimated from few doses,CSK; CATDS: 4.9145326105273501E-2,81.6 nM
same,potency estimated from few doses,EPHA1; CATDS: 2.59841988169222E-2,261 nM
same,potency estimated from few doses,SIK2; CATDS: 1.4802843404643599E-2,1590 nM
same,potency estimated from few doses,SRC; CATDS: 2.25730576079274E-2,364 nM
same,potency estimated from few doses,TNK1; CATDS: 4.2309935228441099E-2,104 nM
same,potency estimated from few doses,ZAK; CATDS: 1.6677685613390399E-2,926 nM
CC(C)c1nc(-c2cccc(NS(=O)(=O)c3c(F)cccc3F)c2F)c(-c2ccnc(Nc3ccc(N4CCOCC4)nc3)n2)s1 [GSK2008607A],potency estimated from few doses,BTK; CATDS: 2.19270493489029E-2,1030 nM
same,potency estimated from few doses,CDK16; CATDS: 3.1735932444665597E-2,424 nM
same,potency estimated from few doses,CSK; CATDS: 4.1008032947333198E-2,262 nM
same,potency estimated from few doses,EPHA1; CATDS: 2.5663443213215401E-2,679 nM
same,potency estimated from few doses,TNK1; CATDS: 8.7218482008179707E-2,82.7 nM
CN(C)Cc1ccc(-c2ccc3c(Nc4ccc(Oc5ccccn5)cc4)ccnc3c2)o1 [GW567148X],potency estimated from few doses,AURKB; CATDS: 1.8860841823088701E-2,1200 nM
same,potency estimated from few doses,CSK; CATDS: 1.6993908707239901E-2,1760 nM
same,potency estimated from few doses,EPHA1; CATDS: 2.4503846064608301E-2,577 nM
same,potency estimated from few doses,FLT3; CATDS: 2.7806184989220401E-2,433 nM
same,potency estimated from few doses,MAP2K5; CATDS: 0.100463270176777,51.4 nM
same,potency estimated from few doses,SRC; CATDS: 3.3500581656618303E-2,297 nM
same,potency estimated from few doses,TNK1; CATDS: 3.2421651582332497E-2,316 nM
Cc1ccc(O)cc1Nc1ccnc2ccc(C(C)(C)C)cc12 [GW856805X],potency estimated from few doses,EPHA1; CATDS: 0.48562635988047498,1.03 nM
CC(=O)N1CCN(c2ccc(Nc3nccc(-c4sc(C(C)C)nc4-c4cccc(NS(=O)(=O)c5ccccc5)c4)n3)cn2)CC1 [GSK1645872A],potency estimated from few doses,CDK16; CATDS: 3.8372919727344801E-2,431 nM
same,potency estimated from few doses,TNK1; CATDS: 4.1915160463804002E-2,364 nM
same,potency estimated from few doses,ZAK; CATDS: 2.8355440499728699E-2,855 nM
CN1CCc2ccc(Nc3nccc(-c4c(-c5cccc(NC(=O)c6c(F)cccc6F)c5)nc5ccccn45)n3)cc2C1.Cl [GSK1010829B],potency estimated from few doses,BTK; CATDS: 5.3394659124358E-2,497 nM
same,potency estimated from few doses,CSK; CATDS: 3.4286589805654001E-2,1380 nM
same,potency estimated from few doses,DDR1; CATDS: 3.8396909039531198E-2,1010 nM
same,potency estimated from few doses,SRC; CATDS: 5.29363400907749E-2,505 nM
same,potency estimated from few doses,TNK1; CATDS: 4.6231570261128598E-2,661 nM
CN1CCN(Cc2ccc(NC(=O)Nc3ccc(N(C)c4ccnc(Nc5ccc(CS(C)(=O)=O)cc5)n4)cc3)cc2)CC1.Cl [GW827654A],potency estimated from few doses,AURKB; CATDS: 4.55704320916199E-2,700 nM
same,potency estimated from few doses,DDR1; CATDS: 9.0540797508364801E-2,147 nM
same,potency estimated from few doses,FLT3; CATDS: 0.105116266606525,112 nM
same,potency estimated from few doses,TNK1; CATDS: 0.12102048296208601,87.9 nM
c1ccc(Oc2ccc(Nc3ccnc4cc(-c5ccc(CN6CCCCC6)o5)ccc34)cc2)nc1 [GW567143X],potency estimated from few doses,AURKB; CATDS: 3.8957530355760599E-2,1180 nM
same,potency estimated from few doses,EPHA1; CATDS: 6.2167566437911E-2,315 nM
same,potency estimated from few doses,FLT3; CATDS: 0.15169843184363399,60.9 nM
same,potency estimated from few doses,MAP2K5; CATDS: 0.10658346724576,108 nM
same,potency estimated from few doses,SRC; CATDS: 5.3011588623511699E-2,464 nM
same,potency estimated from few doses,ZAK; CATDS: 3.3669776805855603E-2,2210 nM
N#Cc1cnc2cc(-c3cnc(CNCCN4CCOCC4)s3)ccc2c1Nc1ccc(Oc2ccccc2)cc1 [GW664114X],potency estimated from few doses,CSK; CATDS: 6.7492290868603394E-2,448 nM
same,potency estimated from few doses,MAP2K5; CATDS: 9.4704147517168505E-2,230 nM
same,potency estimated from few doses,SRC; CATDS: 8.2949353782893101E-2,293 nM
COc1cc2nccc(Nc3ccc(Oc4ccccc4)cc3)c2cc1OC.Cl [GI261656A],potency estimated from few doses,BTK; CATDS: 4.2074902264998597E-2,1400 nM
same,potency estimated from few doses,MAP2K5; CATDS: 9.9796697062305095E-2,95.6 nM
same,potency estimated from few doses,SRC; CATDS: 5.79534996745752E-2,372 nM
Fc1cc(Cl)ccc1Nc1ccnc2cc(-c3ccc(CN4CCOCC4)o3)ccc12 [GW560109X],potency estimated from few doses,EPHA1; CATDS: 7.1072488518175297E-2,699 nM
same,potency estimated from few doses,SIK2; CATDS: 7.4326552669870996E-2,630 nM
Nc1ncc(-c2cn[nH]c2)c2scc(-c3ccc4c(c3)CCN4C(=O)Cc3ccccc3)c12 [GSK2593067A],potency estimated from few doses,AURKB; CATDS: 6.5904790346866707E-2,1230 nM
CN1CCN(Cc2cccc(-c3ccc4c(Nc5ccc(Oc6ccccc6)cc5)ccnc4c3)c2)CC1 [GW578342X],potency estimated from few doses,MAP2K5; CATDS: 0.10104411833730501,640 nM
same,potency estimated from few doses,SRC; CATDS: 9.2821429290207799E-2,825 nM
CN1CCN(Cc2ccc(-c3ccc4c(Nc5ccc(Oc6ccccn6)cc5)ccnc4c3)o2)CC1 [GW567140X],potency estimated from few doses,EPHA1; CATDS: 4.2699834629257603E-2,760 nM
same,potency estimated from few doses,FLT3; CATDS: 5.7646545219248203E-2,368 nM
same,potency estimated from few doses,MAP2K5; CATDS: 0.16913978514831801,58.2 nM
same,potency estimated from few doses,SRC; CATDS: 4.7577990075445997E-2,573 nM
Cc1cc(O)cc(C)c1/C=C/c1cncc(-c2nn[nH]n2)c1.Cl [GW441806A],potency estimated from few doses,ACVR1,85.5 nM
same,potency estimated from few doses,MAP2K5; CATDS: 4.6114067598033499E-2,1310 nM
same,potency estimated from few doses,SIK2; CATDS: 4.4020639379416998E-2,1540 nM
CS(=O)(=O)Cc1ccc(Nc2nccc(-c3c(-c4cccc(NC(=O)c5c(F)cccc5F)c4)nn4ccccc34)n2)cc1 [GSK323543A],potency estimated from few doses,BTK; CATDS: 6.87410205009992E-2,1140 nM
same,potency estimated from few doses,DDR1; CATDS: 5.7176748718511097E-2,1930 nM
same,potency estimated from few doses,TNK1; CATDS: 0.144635692896082,288 nM
NS(=O)(=O)CCc1cccc(Nc2nccc(-c3c(-c4cccc(NC(=O)c5c(F)cccc5F)c4)nn4ccccc34)n2)c1 [GSK336735A],potency estimated from few doses,AURKB; CATDS: 5.6735057475689701E-2,1260 nM
same,potency estimated from few doses,BTK; CATDS: 6.9613472327250694E-2,756 nM
same,potency estimated from few doses,CSK; CATDS: 5.7355343721703998E-2,1220 nM
same,potency estimated from few doses,DDR1; CATDS: 5.2826618660154298E-2,1570 nM
same,potency estimated from few doses,TNK1; CATDS: 8.7840058842797303E-2,475 nM
CC(=O)N1CCN(c2ccc(Nc3nccc(-c4sc(C(C)C)nc4-c4cccc(NS(=O)(=O)c5cccc(Cl)c5)c4)n3)cn2)CC1 [GSK1660437A],potency estimated from few doses,CDK16; CATDS: 4.5005275972449597E-2,1070 nM
same,potency estimated from few doses,CSK; CATDS: 5.27130468240418E-2,741 nM
same,potency estimated from few doses,TNK1; CATDS: 7.10025614221442E-2,418 nM
same,potency estimated from few doses,ZAK; CATDS: 3.4947671861574499E-2,2310 nM
